Data on six compounds can be found in PubChem BioAssay (EPA / NIEHS).

A word on the AC50: it is the midpoint of the concentration-response curve, whichever way the signal moves.

Read-out in assay [1]: Urokinase-type plasminogen activator receptor (uPAR), PLAUR (gene 5329)
Description: BSK_4H_uPAR: BioMAP Diversity Plus: 4H Assay for Urokinase-type plasminogen activator receptor (uPAR) Biomarker Activity (AID 2283030). The settings on record: primary human endothelial cells (HUVEC); actives raise or lower the signal. The essentials: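 Human umbilical vein endothelial cells in the 4H system, 24 h after chemical dosing. Cell-surface uPAR measured by ELISA, fitted in both directions versus DMSO; cytotoxicity checked by SRB total protein in parallel cultures.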

Read-out in assay [2]: Vascular endothelial growth factor receptor 2 (Homo sapiens) (UniProt P35968)
Description: BSK_4H_VEGFRII: BioMAP Diversity Plus: 4H Assay for Vascular endothelial growth factor receptor 2 (VEGFR2) Biomarker Activity (AID 2283031).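 On AC50: cell-surface VEGFR2 protein level quantified by ELISA.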 The following applies: primary human endothelial cells (HUVEC); actives raise or lower the signal. The gist of the method: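 Primary human umbilical vein endothelial cells (4H system), 24 h exposure; cell-surface VEGFR2 measured by ELISA. Bidirectional fitting versus DMSO; cytotoxicity checked in parallel by SRB total-protein staining.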

Read-out in assay [3]: Human Leukocyte Antigen - DR isotype (HLADR), HLA-DRA (gene 3122)
Description: BSK_BE3C_HLADR: BioMAP Diversity Plus: BE3C Assay for Human Leukocyte Antigen - DR isotype (HLADR) Biomarker Activity (AID 2283032). The following applies: primary human bronchial epithelial cells; actives raise or lower the signal. The essentials: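 Human primary bronchial epithelial cells (BE3C system) exposed to compound for 24 hours; cell-surface HLA-DR measured by ELISA, fitted bidirectionally relative to DMSO. Total protein by SRB in parallel cultures tracked cytotoxicity.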

Read-out in assay [4]: Vascular cell adhesion molecule 1 (VCAM1), VCAM1 (gene 7412)
The assay can be described thus: BSK_4H_VCAM1: BioMAP Diversity Plus: 4H Assay for Vascular cell adhesion molecule 1 (VCAM1) Biomarker Activity (AID 2283033). The following applies: primary human endothelial cells (HUVEC); actives raise or lower the signal. The essentials: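 Primary human umbilical vein endothelial cells, 4H stimulation system, treated for 24 h; cell-surface VCAM-1 quantified by ELISA. Bidirectional fitting against DMSO; cytotoxicity tracked by SRB total-protein staining in parallel cultures.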

Read-out in assay [5]: Interferon-gamma inducible Protein 10 (IP10), CXCL10 (gene 3627)
Description: BSK_BE3C_IP10: BioMAP Diversity Plus: BE3C Assay for Interferon-gamma inducible Protein 10 (IP10) Biomarker Activity (AID 2283034). The settings on record: primary human bronchial epithelial cells; actives raise or lower the signal. The essentials: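 Primary human bronchial epithelial cells, with IP-10 measured by ELISA 24 hours after chemical dosing. Bidirectional fit against DMSO; cytotoxicity checked by SRB total protein staining in parallel cultures.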

Read-out in assay [6]: Transforming growth factor beta 1 (TGFb1), TGFB1 (gene 7040)
Description: BSK_BE3C_TGFb1: BioMAP Diversity Plus: BE3C Assay for Transforming growth factor beta 1 (TGFb1) Biomarker Activity (AID 2283036). The settings on record: primary human bronchial epithelial cells; actives raise or lower the signal. The gist of the method: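 Primary human bronchial epithelial cells dosed with chemical; TGF-b1 measured by ELISA 24 h after dosing. Bidirectional curve fitting against DMSO negative control; SRB total-protein staining in parallel cultures gauged cytotoxicity.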

Read-out in assay [7]: Plasminogen activator inhibitor-1 (PAI1), SERPINE1 (gene 5054)
Description: BSK_BE3C_PAI1: BioMAP Diversity Plus: BE3C Assay for Plasminogen activator inhibitor-1 (PAI1) Biomarker Activity (AID 2283037). The settings on record: primary human bronchial epithelial cells; actives raise or lower the signal. The gist of the method: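 Primary human bronchial epithelial cells (BE3C system) exposed 24 h; PAI-1 quantified by ELISA. Parallel sulforhodamine B staining of total protein flags cytotoxicity. Bidirectional fit versus DMSO.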

Read-out in assay [8]: urokinase plasminogen activator (uPA), PLAU (gene 5328)
Description: BSK_BE3C_uPA: BioMAP Diversity Plus: BE3C Assay for urokinase plasminogen activator (uPA) Biomarker Activity (AID 2283038).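 On outcome: uPA protein level quantified by ELISA in cell cultures; uPA read one day after compound addition.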 The following applies: primary human bronchial epithelial cells; actives raise or lower the signal. The gist of the method: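 Primary human bronchial epithelial cells, uPA measured by ELISA 24 h after dosing. Bidirectional change relative to DMSO; cytotoxicity checked in parallel cultures by sulforhodamine B total-protein staining.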

Read-out in assay [9]: Urokinase-type plasminogen activator receptor (uPAR), PLAUR (gene 5329)
The assay can be described thus: BSK_BE3C_uPAR: BioMAP Diversity Plus: BE3C Assay for Urokinase-type plasminogen activator receptor (uPAR) Biomarker Activity (AID 2283039).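 On outcome: cells exposed to compound for one day before measurement.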 The settings on record: primary human bronchial epithelial cells; actives raise or lower the signal. The gist of the method: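 Primary human bronchial epithelial cells dosed for 24 h; uPAR quantified by ELISA with bidirectional fitting against DMSO. Overt cytotoxicity assessed in parallel cultures by SRB total-protein staining (0.1% SRB, 560 nm).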

Read-out in assay [10]: Interleukin-6 (IL6), IL6 (gene 3569)
The assay can be described thus: BSK_CASM3C_IL6: BioMAP Diversity Plus: CASM3C Assay for Interleukin-6 (IL6) Biomarker Activity for (AID 2283040). The settings on record: primary human coronary artery smooth muscle cells; actives raise or lower the signal.

Read-out in assay [11]: Tissue plasminogen activator (tPA), PLAT (gene 5327)
Description: BSK_BE3C_tPA: BioMAP Diversity Plus: BE3C Assay for Tissue plasminogen activator (tPA) Biomarker Activity (AID 2283041).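 On outcome: tPA level quantified by ELISA one day after compound addition.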 The following applies: primary human bronchial epithelial cells; actives raise or lower the signal. The gist of the method: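 Primary human bronchial epithelial cells in the BE3C system, exposed to compound for 24 h. tPA was quantified by ELISA; DMSO served as baseline, with gain or loss of signal fitted. Cytotoxicity checked in parallel cultures by SRB total-protein staining.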

Read-out in assay [12]: Interleukin-8 (IL8), CXCL8 (gene 3576)
The assay can be described thus: BSK_CASM3C_IL8: BioMAP Diversity Plus: CASM3C Assay for Interleukin-8 (IL8) Biomarker Activity (AID 2283042).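 Further: IL-8 protein level quantified by ELISA.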 The settings on record: primary human coronary artery smooth muscle cells; actives raise or lower the signal.

Read-out in assay [13]: Human Leukocyte Antigen - DR isotype (HLADR), HLA-DRA (gene 3122)
Description: BSK_CASM3C_HLADR: BioMAP Diversity Plus: CASM3C Assay for Human Leukocyte Antigen - DR isotype (HLADR) Biomarker Activity (AID 2283043).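 Further: cell-surface HLA-DR protein level quantified by ELISA.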 The following applies: primary human coronary artery smooth muscle cells; actives raise or lower the signal.

Read-out in assay [14]: Macrophage colony-stimulating factor (MCSF), CSF1 (gene 1435)
The assay can be described thus: BSK_CASM3C_MCSF: BioMAP Diversity Plus: CASM3C Assay for Macrophage colony-stimulating factor (MCSF) Biomarker Activity (AID 2283044).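 Further: M-CSF protein amount quantified by ELISA after 24 h exposure.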 The following applies: primary human coronary artery smooth muscle cells; actives raise or lower the signal.

Read-out in assay [15]: Low-density lipoprotein receptor (LDLR), LDLR (gene 3949)
The assay can be described thus: BSK_CASM3C_LDLR: BioMAP Diversity Plus: CASM3C Assay for Low-density lipoprotein receptor (LDLR) Biomarker Activity (AID 2283045).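 Further: LDLR protein level on the cell surface quantified by ELISA.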 The settings on record: primary human coronary artery smooth muscle cells; actives raise or lower the signal.

Read-out in assay [16]: Monocyte Chemoattractant Protein-1 (MCP1), CCL2 (gene 6347)
Description: BSK_CASM3C_MCP1: BioMAP Diversity Plus: CASM3C Assay for Monocyte Chemoattractant Protein-1 (MCP1) Biomarker Activity (AID 2283046).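 Further: MCP-1 level quantified by ELISA 24 h after dosing.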 The settings on record: primary human coronary artery smooth muscle cells; actives raise or lower the signal.

Assay [17] can be described thus: BSK_CASM3C_Proliferation: Cell Proliferation Assessment in the BioMAP Diversity Plus: CASM3C Assay (AID 2283047).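 Further: sulforhodamine B total protein stain as relative cell number at 560 nm; sub-confluent cells exposed 48 h before staining; fitted both ways against DMSO so gain or loss of cell number.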 The settings on record: primary human coronary artery smooth muscle cells.
Read-out in assay [18]: Monokine induced gamma interferon (MIG), CXCL9 (gene 4283)
The assay can be described thus: BSK_CASM3C_MIG: BioMAP Diversity Plus: CASM3C Assay for Monokine induced gamma interferon (MIG) Biomarker Activity (AID 2283048).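 Further: MIG protein level measured by ELISA.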 The following applies: primary human coronary artery smooth muscle cells; actives raise or lower the signal.

Read-out in assay [19]: serum amyloid A (SAA), SAA1 (gene 6288)
The assay can be described thus: BSK_CASM3C_SAA: BioMAP Diversity Plus: CASM3C Assay for serum amyloid A (SAA) Biomarker Activity (AID 2283049).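 Further: SAA protein level quantified by ELISA.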 The following applies: primary human coronary artery smooth muscle cells; actives raise or lower the signal.

Read-out in assay [20]: Monokine induced gamma interferon (MIG), CXCL9 (gene 4283)
Description: BSK_BE3C_MIG: BioMAP Diversity Plus: BE3C Assay for Monokine induced gamma interferon (MIG) Biomarker Activity (AID 2283035). The settings on record: primary human bronchial epithelial cells; actives raise or lower the signal. The gist of the method:
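MIG level was determined by ELISA after 24 h chemical treatment of primary human bronchial epithelial cells. Values were fitted bidirectionally with DMSO as the negative control and activity baseline.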

Structures are written as SMILES. Calls of active or inactive are those of the source. How the source made its calls: active means hit-call score of the fitted dose curve at least 0.9, where 1 is the maximum; inactive means score below 0.9.

Turning to `CCOP(=S)(OCC)SCn1c(=O)oc2cc(Cl)ccc21`, the outcome in assay [1], in [2], in assay [3], in assay [5], in assay [6] and in assay [7] was inactive. Moreover, the result in [8], in assay [10], in assay [11], in assay [13], in assay [14] and in assay [15] was inactive. The outcome in assay [16], in assay [17], in assay [18] and in assay [19] was inactive. In addition, the AC50 was 26.1 µM (active) in assay [4], 0.147 µM (active) in [9] and 4.25 µM (active) in assay [12].
On to `CN(C)C(=S)SSC(=S)N(C)C`, for which the AC50 in assay [1] is 26.3 µM (active); in assay [3], 8.69 µM (active); in assay [4], 29.3 µM (active); in assay [5] it was 10.7 µM (active); in assay [6] it was 12.9 µM (active); in assay [7] it was 27.1 µM (active). The AC50 in assay [8] was 7.75 µM (active); in [9], 9.65 µM (active); in assay [11], 12 µM (active); in assay [14], 12 µM (active); in assay [16] it was 20 µM (active); in [17], 12.6 µM (active). Also, the AC50 in [18] is 14.6 µM (active). Besides, the result in assay [2], in [10], in assay [12], in assay [13], in assay [15] and in assay [19] was inactive.
`CCCCNC(=O)n1c(NC(=O)OC)nc2ccccc21`: the AC50 in assay [1] was 9.62 µM (active). Moreover, the result in assay [2], in assay [3], in assay [4], in [5], in [20] and in assay [6] was inactive. For the same compound, the outcome in assay [7], in assay [8], in [9], in assay [10], in assay [11] and in assay [12] was inactive. Besides, the outcome in [13], in assay [14], in assay [15], in [16], in assay [17] and in assay [18] was inactive. Besides, the outcome in [19] was inactive.
On to `C=CCC1=C(C)[C@@H](OC(=O)[C@@H]2[C@@H](C=C(C)C)C2(C)C)CC1=O`, for which the result in assay [1], in [4], in assay [20], in assay [6], in assay [9] and in [10] was inactive. The result in assay [11], in assay [12], in assay [13], in [14], in [16] and in assay [17] was inactive. Also, the result in [18] and in [19] was inactive. For the same compound, the AC50 in [2] was 35.8 µM (active); in assay [3], 20 µM (active); in assay [5], 30.6 µM (active); in [7], 29.5 µM (active); in assay [8], 26.7 µM (active); in [15], 20 µM (active).
`C#CCOS(=O)OC1CCCCC1Oc1ccc(C(C)(C)C)cc1` (configuration not stated): the AC50 in assay [1] was 20 µM (active); in [2], 20 µM (active); in assay [3] it was 13.8 µM (active); in assay [4], 26.8 µM (active); in assay [5] it was 16.3 µM (active); in [20], 25.5 µM (active). Besides, the AC50 in assay [7] was 18.4 µM (active); in assay [8] it was 27 µM (active); in assay [9], 20 µM (active); in assay [11], 13.2 µM (active); in [13], 9.71 µM (active); in [14], 27 µM (active). In addition, the figures for the AC50 in assay [16], in assay [17] and in assay [19] were 29.8 µM (active), 16.5 µM (active) and 5.32 µM (active), respectively. For the same compound, the result in assay [6], in [10], in assay [12], in [15] and in assay [18] was inactive.
With `COP(N)(=O)SC` (configuration not stated), the outcome in assay [1], in [2], in assay [4], in [5], in [6] and in [7] was inactive. For the same compound, the outcome in [8], in assay [9], in assay [10], in assay [11], in [12] and in assay [13] was inactive. For the same compound, the outcome in assay [14], in [15], in assay [16], in assay [17], in assay [18] and in assay [19] was inactive. In assay [3], the concentration at half-maximal activity (AC50) was 5.27 µM (active).
